A selection: hits, their analogues and other compounds. The true share with any hit is near 3.4%.
GPR151 ag – human GPR151 activation. hit rate 1% among 650,000. activation, % at 11.2 µM. PathHunter beta-arrestin GPR151 cells, luminescence; in the data active means activation above about 4.9%
Target sequence (Q8TDV0 whole entry, looked up): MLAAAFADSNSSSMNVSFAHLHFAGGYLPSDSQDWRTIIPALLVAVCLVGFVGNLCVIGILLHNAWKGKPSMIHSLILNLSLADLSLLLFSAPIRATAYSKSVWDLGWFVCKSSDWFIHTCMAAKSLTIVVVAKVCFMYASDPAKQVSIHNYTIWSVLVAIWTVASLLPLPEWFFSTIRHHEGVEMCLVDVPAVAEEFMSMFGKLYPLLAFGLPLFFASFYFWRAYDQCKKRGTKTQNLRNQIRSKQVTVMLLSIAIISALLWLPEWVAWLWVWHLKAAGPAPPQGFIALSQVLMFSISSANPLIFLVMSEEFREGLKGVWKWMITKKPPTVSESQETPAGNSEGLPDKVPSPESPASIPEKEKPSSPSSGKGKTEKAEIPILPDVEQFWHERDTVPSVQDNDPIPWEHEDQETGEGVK
MITF inh – inhibitors of human MITF; hit rate 0.91% among 650,000; inhibition, % at 2.6 µM; AlphaScreen MITF homodimerization, bead proximity signal; AID 1259374; in the data active means inhibition above about 50%
FBW7 act – human FBW7 E3 ligase activation, primary screen | AlphaScreen FBW7–phospho-cyclin E peptide binding, activator screen | normalized activity (activation), % at 26.1 µM | hit rate 0.13% among 650,000 | AID 1259310; in the data active means normalized activity above about 1.9%;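 further: purified mutant Fbw7 with reduced substrate affinity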
TEAD-YAP block – TEAD-YAP interaction inhibition | inhibition, % at 9.12 µM | AID 1259422 | hit rate 1.4% among 640,000 | HEK-TIYL cells, TEAD-Gal4/YAP UAS-luciferase luminescence; in the data active means inhibition above about 32%
MITF inh conf – confirmation of human MITF inhibitors. shares compounds with MITF inh. AlphaScreen MITF homodimerization, biotin/His-MITF beads. inhibition, % at 2.6 µM. hit rate 16% among 4,700;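 active means inhibition above a cutoff derived from the DMSO control wells, cut at about 28% in these data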;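 further: inhibitors lower the bead chemiluminescence by keeping MITF from dimerizing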
AS interf ctr – optically interferes with AlphaScreen signal. shares compounds with MITF inh. LysRS AlphaScreen counterscreen, signal interference, triplicate. inhibition, % at 2.6 µM. hit rate 7.6% among 4,700;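 active means inhibition above a cutoff derived from the DMSO control wells, cut at about 30% in these data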
Of the large screens only hits and unclear results are named; the others gave an inactive call (follow-up assays come after a bar, where shown).

COc1ccc(CCN=C(C)C2=C(O)C(c3ccccc3)OC2=O)cc1OC (configuration not stated)	MITF inh 74 | MITF inh conf inactive | AS interf ctr inactive
CNCCCOc1ccc(C)cc1OC	MITF inh 52 | MITF inh conf inactive | AS interf ctr inactive
CCc1cc2c(cc3c(=O)n(CC(=O)NCc4ccco4)ncn32)s1	none
COc1ccc(O)c(C(=O)CC(=O)c2ccccc2Cl)c1	none
CCCCC(CCCC)(Nc1ccc(F)c(F)c1)C(=O)NNc1ccccc1	MITF inh 61 | MITF inh conf inactive | AS interf ctr inactive
CCN(CC)C(=O)C1CCCN(Cc2sccc2C)C1 (configuration not stated)	MITF inh 51.1 | MITF inh conf inactive | AS interf ctr inactive
CC(C)(C)c1cc(Cl)ccc1OCCOCCN1CCOCC1	MITF inh 64.3 | MITF inh conf inactive | AS interf ctr inactive
COc1ccc(-c2nc(NCCOc3ccccc3)c3ncn(C4CCCCC4)c3n2)cc1	none
Cc1nonc1CN(C)Cc1ccc(OCC2CCCN(C(=O)CC3CCCC3)C2)cc1 (configuration not stated)	none
CCOc1ccccc1CN1CCC(N2CCN(c3ccccc3)CC2)CC1	none
CCS(=O)(=O)N1CCN(Cc2cccnc2)CC1	MITF inh 78.3 | MITF inh conf inactive | AS interf ctr inactive
O=C(CN1CCN(Cc2nc(-c3cccs3)cs2)CC1)N1CCc2ccccc21	MITF inh 58.4 | MITF inh conf inactive | AS interf ctr inactive
CCn1c(-c2ccc(Cl)cc2)csc1=Nc1ccccc1	none
O=C(CNC(=S)N(Cc1ccccc1F)C1CCCCC1)NCc1cccs1	none
O=C(C1CCCC1)N1CCC(c2nc3c(nnn3Cc3ccccc3)c(=O)[nH]2)CC1	none
CCc1ccc(CN2CCN(Cc3cc(OC)c(OC)c(OC)c3)CC2)cc1	MITF inh 58.5 | MITF inh conf inactive | AS interf ctr inactive
C=CCOc1ccc2c3c(c(=O)oc2c1C)CCC3	MITF inh 54.4 | MITF inh conf inactive | AS interf ctr inactive
Cc1c(NC(=O)Cc2ccc(Cl)cc2)c(=O)n(-c2ccccc2)n1C	none
O=[N+]([O-])c1ccccc1CN1CCN(CC2CC3C=CC2C3)CC1 (configuration not stated)	MITF inh 67 | MITF inh conf inactive | AS interf ctr inactive
COc1cc(CN2CCN(S(=O)(=O)c3ccc(C)cc3)CC2)cc(OC)c1OC	MITF inh 51.8 | MITF inh conf inactive | AS interf ctr inactive
Fc1ccccc1N1CCN(Cc2cccnc2)CC1	none
CCOC(=O)N1CCN(C(=O)CN2CCN(CC)CC2)CC1	MITF inh 71 | MITF inh conf inactive | AS interf ctr inactive
O=C(CSc1nc(NCc2ccco2)c2ccccc2n1)N1CCN(c2ccccc2)CC1	MITF inh 52.2 | MITF inh conf inactive | AS interf ctr inactive
CCOc1ccc(Cc2nnc(Nc3cccc(F)c3)[nH]c2=O)cc1	none
CCC(=O)NC1=C(Nc2ccc(N)cc2)C(=O)c2ccccc2C1=O	none
CCOC(=O)c1c(N2C(=O)CCC2=O)sc2c1CCC(C)C2 (configuration not stated)	none
Cc1ccc(OCCN2CCCC(C)C2)c([N+](=O)[O-])c1 (configuration not stated)	MITF inh 58.3 | MITF inh conf inactive | AS interf ctr inactive
COC(=O)c1ccc(CN2CCN(Cc3ccc4c(c3)OCO4)CC2)cc1	MITF inh 56 | MITF inh conf inactive | AS interf ctr inactive
O=C(NCc1ccc(F)cc1)c1cnc(N2CCN(c3ccccn3)CC2)c2ccccc12	none
COc1ccccc1N1CCN(C(=O)CN2CCN(C)CC2)CC1	MITF inh 54.4 | MITF inh conf inactive | AS interf ctr inactive
CCC(C)c1ccccc1OCCCN1CCN(CC)CC1 (configuration not stated)	MITF inh 63.2 | MITF inh conf inactive | AS interf ctr inactive
CCc1nnc(NC(=O)c2sc3nc4c(C)cc(C)cc4cc3c2N)s1	none
O=C(Cc1cccs1)N1CCC(Cn2cnc3ccccc32)CC1	MITF inh 65 | MITF inh conf inactive | AS interf ctr inactive
O=[N+]([O-])C(=C1NCCN1)C(=C(Cl)Cl)N1CCCC1	none
CC(=O)c1sc2nc(-c3cccs3)ccc2c1N	MITF inh 50.8 | MITF inh conf inactive | AS interf ctr inactive
Cc1ccc2oc(-c3cc(N)ccc3Cl)nc2c1	none
CCCCNC(=O)c1cc(-c2ccc(Br)cc2)on1	MITF inh 52.2 | MITF inh conf inactive | AS interf ctr inactive
Brc1ccc(C2N(c3ccccc3)CCN2c2ccccc2)s1	none
O=C(CN1CCN(Cc2nc(-c3ccc(F)cc3)cs2)CC1)NCc1ccco1	MITF inh 70 | MITF inh conf inactive | AS interf ctr inactive
CCOC(=O)c1c(C)oc2ccc(NS(=O)(=O)c3ccc(Cl)cc3)cc12	none
CC(=O)c1cccc(NC(=O)CSc2ccc(-c3ccccn3)nn2)c1	none
O=C(NCCc1ccccc1)c1ccc(OC2CCN(C(=O)c3ccsc3)CC2)cc1	none
OCC1CCCN1c1cc(Nc2ccc(N3CCOCC3)cc2)ncn1 (configuration not stated)	none
O=C(CN1CCC(c2cccnc2)CC1)Nc1nccs1	none
CCn1c2ccccc2c2cc(CN3CCN(Cc4ccccc4Br)CC3)ccc21	MITF inh 75.7 | MITF inh conf inactive | AS interf ctr inactive
COc1ccc([N+](=O)[O-])cc1NC(=O)C1(c2ccc(OC)c(OC)c2)CCCC1	MITF inh 53.5 | MITF inh conf inactive | AS interf ctr inactive
N/C(CC(=O)Nc1cccc(C(F)(F)F)c1)=N\O	none
CCOc1ccccc1CN(CCc1ccc2c(c1)OCO2)Cc1ccccn1	MITF inh 84 | MITF inh conf inactive | AS interf ctr inactive
O=C1N/C(=N/N=C\c2cccs2)SC1Cc1ccccc1 (configuration not stated)	none
COc1ccc(NC(=S)NC2CCN(Cc3ccccc3)CC2)cc1	none
CN(C)c1ccc(NC(=S)Nc2ccccn2)cc1	MITF inh 71 | MITF inh conf inactive | AS interf ctr inactive
COc1cc(CN2CCN(C3CCCCC3)CC2)cc(OC)c1O	MITF inh 65.3 | MITF inh conf inactive | AS interf ctr inactive
Oc1c(Cl)cc(Cl)c2cccnc12	none
CC1CN(CCOCCOc2ccc(Cl)c3ccccc23)CC(C)O1 (configuration not stated)	none
CCC(C)N1CCN(C(=O)c2cc(OC)c(OC)c(OC)c2)CC1 (configuration not stated)	MITF inh 51.4 | MITF inh conf inactive | AS interf ctr inactive

Assay outcomes from PubChem.
